Laboratory results reported in the supplement of paper PMC13380429.
Unmarked numbers belong to inactive results.

Test system: Vero E6 infected with SARS-CoV-2
Experiment: inhibition of SARS-CoV-2 cytopathic effect; higher = more antiviral protection, active = above 15
Details: 48 h

| SMILES | inhibition of SARS-CoV-2 cytopathic effect (1 nM) | inhibition of SARS-CoV-2 cytopathic effect (8.33 nM) | inhibition of SARS-CoV-2 cytopathic effect (100 nM) | inhibition of SARS-CoV-2 cytopathic effect (833.33 nM) | inhibition of SARS-CoV-2 cytopathic effect (10000 nM) |
| --- | --- | --- | --- | --- | --- |
| CCCc1nc(C(C)(C)O)c(C(=O)OCc2oc(=O)oc2C)n1Cc1ccc(-c2ccccc2-c2nnn[nH]2)cc1 [olmesartan-medoxomil] | -1.27% | 0.1% | -1.32% | 1.87% | 0.55% |
| O=C(O)/C=C1\CCCc2ccccc2[C@H]1O (racemic) | 0.95% | 1.44% | 1.65% | 1.72% | 4.1% |
| CC1(C)C[C@@H]1C(=O)N/C(=C\CCCCSC[C@H](N)C(=O)O)C(=O)O [Cilastatin Sodium] | 1.3% | 3.44% | -0.05% | -0.19% | -0.52% |
| COc1ccc(C[C@H]2NC[C@H](O)[C@H]2OC(C)=O)cc1 [anisomycin] | 3.91% | 6% | 44.2% (active) | 7.95% | -30.6% |
| c1ccc(NCc2ccc(CNc3ccccn3)cc2)nc1 | 0.1% | 0.65% | -3.43% | -0.24% | -0.68% |
| CC(C)(F)C[C@H](N[C@@H](c1ccc(-c2ccc(S(C)(=O)=O)cc2)cc1)C(F)(F)F)C(=O)NC1(C#N)CC1 [odanacatib] | -3.88% | -4.52% | -3.49% | -1.8% | 0.04% |
| N=C(N)N [guanidine] | -0.16% | 0.17% | -2.15% | -3.58% | -6.14% |
| OC(CN1CCN(c2cccc(Cl)c2)CC1)C(c1ccccc1)c1ccccc1 (stereo not given) | 2.69% | 4.95% | 2.68% | 1.94% | 3.63% |
| O=C(C(c1ccccc1)c1ccccc1)N1CCN(CC(O)COc2cccc3ncccc23)CC1 (stereo not given) [dofequidar] | -0.98% | 4.84% | -1.1% | -0.87% | 1.44% |
| Clc1cccc(SC2CCNCC2)n1 [anpirtoline] | -4.7% | -4.88% | 1.08% | 0.38% | -4.79% |
| Cc1ccc(S(=O)(=O)c2ccc([N+](=O)[O-])o2)cc1 | 0.14% | 0.39% | 2.55% | 13.5% | -21.6% |
| CCN(CCNC(=O)Nc1ccccc1Br)c1cccc(C)c1 | -0.09% | 2.65% | -0.41% | -0.7% | 0.98% |
| OC[C@H]1NC[C@@H](O)[C@@H](O)[C@@H]1O [1-deoxymannojirimycin] | -5.76% | 0.14% | -0.54% | 1.33% | -0.79% |
| CCC[C@@]1(CCc2ccccc2)CC(O)=C([C@H](CC)c2cccc(NS(=O)(=O)c3ccc(C(F)(F)F)cn3)c2)C(=O)O1 [tipranavir] | -0.16% | 4.7% | 1.56% | 0.71% | 4.99% |
| CN[C@@H](C)C(=O)N[C@H](C(=O)N1CCC[C@H]1C(=O)N[C@H]1c2ccccc2C[C@H]1OCC#CC#CCO[C@@H]1Cc2ccccc2[C@@H]1NC(=O)[C@@H]1CCCN1C(=O)[C@@H](NC(=O)[C@H](C)NC)C1CCCCC1)C1CCCCC1 | 0.65% | 4.06% | 1.35% | -6.56% | -3.86% |
| Clc1ccccc1C(c1ccccc1)(c1ccccc1)n1ccnc1 [clotrimazole] | -0.06% | -0.06% | -0.28% | 0.61% | 2.73% |
| COc1c(OCCCN2CCOCC2)ccc2c1N=C(NC(=O)c1cnc(N)nc1)N1CCN=C21 [copanlisib] | -2.48% | -1.99% | -3.58% | -5.18% | -12.2% |
| COc1c2occc2c(OC)c2c(=O)cc(C)oc12 [khellin] | 3.97% | -0.75% | -0.95% | -3.54% | -0.89% |
